Screens from PubChem.
INS promoter inh: TRM-6 insulin promoter activity inhibition. TRM-6 cells (human fetal islet line), insulin promoter-eGFP reporter, imaging; reporter expression induced with tamoxifen. inhibition, % at 2 µM. hit rate 0.9% among 130,000;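 active = inhibition above the mean plus 3 SD, with well images judged a real hit on visual review, cut at about 60% in these data, passing the limit was not always enough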
Lmaj promast: Leishmania major promastigote growth inhibition. Leishmania major promastigotes, resazurin fluorescence viability. inhibition, % at 10 µM. hit rate 9% among 200,000; in the data active = inhibition above about 50%;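 also: promastigotes grown with compound for 44 hours at 28 °C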
Ins promoter up: MIN6 insulin promoter up-regulation; MIN6 insulin promoter-GFP reporter, high-content imaging; active compounds read high; z-score at 5 µM; hit rate 0.3% among 190,000; AID 1625;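 active = z-score above 3 at 5 µM with at least 500 cells counted in the well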
Autophagy mod: modulators of autophagy; MEF GFP-LC3 puncta imaging; test concentration mostly 10 µM; calls only at 10 µM (by protocol); hit rate 0.98% among 190,000; AID 463193;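 active = percentage of spot-positive cells more than 3 SD above its plate mean, without a fluorescence outlier flag or 80% toxicity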
WT yeast gro inh: growth inhibition of WT yeast, mitochondrial fusion screen; mitochondrial fusion phenotypic screen, WT strain; inhibition, % at 10 µM; hit rate 2.1% among 190,000; in the data active = inhibition above about 58%; tested in S. cerevisiae
A number is an active result; – = inactive; ? = inconclusive; · = no result given; + = active, no number. Rows were chosen to be rich in hits. Some 11% of all compounds tested hit in one or more screens of this group.

SMILES | INS promoter inh | Lmaj promast | Ins promoter up | Autophagy mod | WT yeast gro inh
O=C(CCN1CCOCC1)c1ccc2c(c1)OCCO2 | – | 100 | – | – | –
CCCCNC(=S)NC(=O)c1ccccc1Br | – | – | – | – | –
COC(=O)c1ccc2c(c1)NC(=O)C(N1CCOCC1)S2 (centres undefined) | · | – | – | – | –
CS(=O)(=O)N(Cc1ccccc1)c1ccc(C(=O)N2CCc3ccccc3C2)cc1 | – | – | – | – | –
CCc1nnc(NC(=O)CCC(=O)N2CCN(C3c4ccccc4-c4ccccc43)CC2)s1 | – | 51 | – | – | –
Cc1ccccc1NC(=O)c1ccc(S(=O)(=O)N(C)C)cc1 | · | – | – | – | –
CCOC(=O)C1CCN(C(=O)COc2ccc(Br)cc2C)CC1 | · | – | – | – | –
CCN1C(=O)C(C)S/C1=N\S(=O)(=O)c1ccc(F)cc1 (centres undefined) | – | – | – | – | –
C/C(=N\NC(=O)c1cccc(Cl)c1)C1C(=O)c2ccccc2C1=O | – | 97 | – | – | –
CC(C)Cn1c(N)c(C(=O)COC(=O)c2cc(-c3ccccc3)nc3ccccc23)c(=O)n(C)c1=O | – | 100 | – | – | –
CN(C)c1ccc(/C=C/C(O)=C2/C(=O)N(C)C3(C)CC2c2ccccc2O3)cc1 (centres undefined) | – | 66 | · | – | –
CCOc1ccc(/C=C/C(O)=C2/C(=O)N(C)C3(C)CC2c2ccccc2O3)cc1OC (centres undefined) | · | 65 | – | – | –
COc1cccc(N2C(=O)CC(NNC(=O)c3cccs3)C2=O)c1 (centres undefined) | – | 62.7 | – | – | –
FC(F)(F)c1cccc(N2CCN(C(=S)NC3CCCC3)CC2)c1 | – | – | – | – | –
CCCCSc1nnc(-c2ccccc2)c2ccccc12 | · | – | – | – | 82
CCCCc1ccc(NC=C2C(=O)OC3(CCCCC3)OC2=O)cc1 | – | – | – | – | –
CCc1nnc(NC(=O)[C@@H](NC(=O)c2cccc(S(=O)(=O)N(CC)CC)c2)C(C)C)s1 | – | – | · | – | –
Cc1cccc(N(CC(=O)Nc2ccccc2-c2ccccc2)S(=O)(=O)c2ccccc2)c1C | · | 50.1 | – | – | –
OC(COc1ccc2cc(Br)ccc2c1)CN1CCCC1 (centres undefined) | – | 100.1 | – | – | –
Cn1c(C(=O)OC(C(=O)NC2CCCCC2)c2cccnc2)cc2sccc21 (centres undefined) | – | 97 | – | – | –
CCn1cc(CN2CCCC(CO)(Cc3cccc(Cl)c3)C2)cn1 (centres undefined) | · | 92.5 | – | – | –
c1ccc(OCCN2C3=NCCN3c3ccccc32)cc1 | · | 101 | – | – | –
O=C(Nc1ccccc1)c1nsnc1C(=O)Nc1ccccc1 | · | – | – | – | –
O=C(CCc1nnc(C2CCCCC2)o1)N1CCC(Oc2cccnc2)CC1 | · | – | · | – | –
Cc1ccc(NC(=O)Cn2cccc2)c(C)c1 | – | – | – | – | –
SMILES | INS promoter inh | Lmaj promast | Ins promoter up | Autophagy mod | WT yeast gro inh
O=C(COc1ccc2c(c1)CCC2)NCc1ccc(Cl)cc1 | – | – | – | – | –
COc1cc(C(=O)N/N=C(\c2ccccc2)c2ccccn2)cc(OC)c1OC | · | 99.5 | – | – | –
O=C(c1ccco1)N1CCN(C(c2cccs2)c2nnnn2C2CCCCC2)CC1 (centres undefined) | – | 60 | · | – | –
COc1ccccc1NS(=O)(=O)c1cc(NC(=O)C2CCC2)ccc1N1CCCCC1 | · | · | – | · | ·
CCOC(=O)c1ccc(NC(=O)CSc2nnc(CCc3ccc(C)o3)n2-c2ccccc2)cc1 | – | 51.6 | – | – | –
Cc1cc(NC(=O)c2ccc(S(=O)(=O)N3CCOCC3)cc2)no1 | · | 54 | – | – | –
CCCCCNCc1cccc(Br)c1 | · | 75 | – | – | –
CN(C)C(=O)c1ccc(-n2cccn2)nc1 | – | – | – | – | –
COC(=O)c1sc2ccccc2c1NC(=O)c1ccc(S(=O)(=O)N2CCCC(C)C2)cc1 (centres undefined) | · | – | – | – | –
CC(=O)c1sc(NC(=O)c2cc(-c3ccccc3)nn2-c2ccccc2)nc1C | – | – | – | – | –
CCOc1ccc(S(=O)(=O)N2CCN(Cc3ccccc3)CC2)c2cccnc12 | – | – | – | – | ·
COc1ccc(OC(=O)c2cnc3n(c2=O)CCS3)cc1 | · | · | – | · | ·
O=S(=O)(Nc1ccc(O)c(CN2CCCCC2)c1)c1ccccc1 | – | 99 | – | – | –
C/C(=N\NC(=O)c1c(C)nc2ccccn12)c1ccco1 | ? | – | – | – | –
O=C(COC(=O)c1ccc2c(=O)n3c(nc2c1)CCC3)NC1CCS(=O)(=O)C1 (centres undefined) | · | – | – | – | –
CN(C)c1cccc2c(C=C(C#N)C#N)ccc(N(C)C)c12 | – | – | – | – | –
OC(CN1CCN(c2ccccc2)CC1)Cn1c2ccccc2c2ccccc21 (centres undefined) | – | – | – | – | –
COC(=O)c1ccc2c(=O)n(CC3CCCO3)c(SCC(=O)Nc3ccccc3OC)nc2c1 (centres undefined) | · | – | – | + | –
CC(C)=CCN1CCN(Cc2cccn2-c2ncccn2)CC1CCO (centres undefined) | · | – | – | – | –
C=CCc1ccc(O)c(-c2cc(CC=C)ccc2O)c1 | · | – | – | – | 74
O=C(OC(c1ccccc1)c1nccc2ccccc12)c1cc([N+](=O)[O-])cc([N+](=O)[O-])c1 (centres undefined) | · | 98 | – | – | –
COc1cc(OC)cc(C(=O)Nn2c(C)nc3ccccc3c2=O)c1 | · | – | – | – | –
COc1cc(/C=N\n2cnnc2)ccc1OCC(=O)Nc1ccc(C)cc1 | – | – | – | – | –
CCc1ccc(NC(=O)N(CCCN2CCOCC2)C(C)c2cc3cccc(OC)c3o2)cc1 (centres undefined) | – | 54 | – | – | –
Cc1c([N+](=O)[O-])c([N+](=O)[O-])nn1CC(=O)N1CCOCC1 | · | – | – | – | –
SMILES | INS promoter inh | Lmaj promast | Ins promoter up | Autophagy mod | WT yeast gro inh
CCOC(=O)N1CCN(CC(O)COCC2=CCC3CC2C3(C)C)CC1 (centres undefined) | – | 94 | – | – | –
Cc1ccc(N=c2ssnc2Cl)cc1 | – | – | – | – | –
COc1ccc(-c2nc(NC(C)=O)sc2-c2ccccc2)cc1 | · | – | – | – | –
CCCCN(CCCC)C(=O)C[n+]1cccc(/C=N/O)c1 | 71 | – | – | – | –
OCCNc1nc(Nc2ccc(Br)cc2)nc2ccccc12 | – | 100 | – | – | –
CCCCSc1ncc(C(=O)OCC)c(N)n1 | 80.0 | – | · | – | –
CCOC(=O)CC(NC(=O)Cn1nnc(-c2ccccc2F)n1)c1ccccc1Cl (centres undefined) | – | – | – | – | –
CC(C)OC(=O)COc1cc(O)c2c(=O)cc(-c3ccccc3)oc2c1 | · | · | – | · | ·
CN(C)Cc1c(O)ccc2occ(C(=O)c3ccccc3)c12 | – | – | – | – | –
COc1ccc(CNC(C)(C)C)cc1Cl | – | – | · | – | –
